IDE cell activ = activators of human insulin-degrading enzyme in cells | P14735 | HEK cells, FAbeta-B cleavage, fluorescence polarization; 0% vehicle, 100% cell-free pure enzyme wells | activation, % at 5.96 µM | 340,000 compounds, 0.073% hits | AID 493087;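 active = activation above the mean of all tested compounds plus 3 SD, set per screening campaign, cut at about 17% in these data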
Calb FLC = C. albicans growth modulation with fluconazole. C. albicans CaCi-2 (fluconazole-resistant clinical isolate) + fluconazole, Alamar Blue growth, 48 h. growth inhibition, % (concentration not given with the values). 300,000 compounds, 0.57% hits;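 active = growth inhibition above about 58% in most replicates, limit read from the data, passing the limit was not always enough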;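 also: all wells also contain fluconazole at 8 µg/ml as a sub-toxic cotreatment; 0% = median of DMSO wells and 100% = median of geldanamycin control wells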
TPT1 inh = inhibitors of Candida albicans tRNA 2'-phosphotransferase TPT1. AID 1962. inhibition, % at 5 µM. 300,000 compounds, 0.81% hits. recombinant caTPT1, FP RNA substrate dephosphorylation;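 active = inhibition above the mean of all tested compounds plus 3 SD, set per screening campaign, cut at about 24% in these data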;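 also: plate controls were DMSO alone for no effect and ferristatin control at 100 nM for full effect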
Rin1-Abl PPI inh = human Rin1-Abl interaction inhibition; TR-FRET Rin1/Abl binding, biochemical; inhibition, % at 7.35 µM; AID 588664; P00519+Q13671; 360,000 compounds, 0.4% hits; in the data active = inhibition above about 5%, passing the limit was not always enough
Rpn11 inh = blocks the human proteasome subunit Rpn11; O00487; human 26S proteasome, Ub4-pepOG fluorescence polarization; 20S core pre-blocked with epoxomicin; inhibition, % at 20 µM; 360,000 compounds, 0.59% hits; AID 588493;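 active = inhibition at 20 µM, scaled to each plate's controls, above about 33%, limit read from the data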
Target sequence (O00487 whole entry, looked up): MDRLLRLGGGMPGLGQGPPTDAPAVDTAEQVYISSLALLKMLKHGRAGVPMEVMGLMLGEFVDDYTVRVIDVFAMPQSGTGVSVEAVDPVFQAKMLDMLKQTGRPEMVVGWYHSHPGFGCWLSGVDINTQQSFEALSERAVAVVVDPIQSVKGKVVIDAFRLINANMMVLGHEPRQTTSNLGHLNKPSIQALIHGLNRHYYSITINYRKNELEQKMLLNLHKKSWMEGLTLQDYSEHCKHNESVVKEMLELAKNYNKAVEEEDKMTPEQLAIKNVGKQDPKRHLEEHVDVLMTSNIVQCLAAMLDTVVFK
IDE cell inh = inhibitors of human insulin-degrading enzyme in cells | P14735 | HEK cells, FAbetaB cleavage, fluorescence polarization | inhibition, % at 5.59 µM | 320,000 compounds, 0.41% hits;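 active = percent inhibition above the average of all tested compounds plus 3 SD, set per screening campaign, cut at about 16% in these data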;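 also: IDE supplied by intact live HEK cells; FP after avidin binding of uncleaved biotin substrate so inhibition keeps polarization high; 0% = DMSO wells and 100% = 60 µM reference IDE inhibitor Ii1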
caTPT1 confirm = confirmation of Candida albicans TPT1 inhibitors. shares compounds with TPT1 inh. recombinant caTPT1, fluorescence polarization, RNase T1 coupled. inhibition, % at 5 µM. 2,400 compounds, 74% hits. AID 2149;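 active = inhibition above the primary screen limit, the mean inhibition of all tested compounds plus 3 SD, cut at about 25% in these data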
RNase T1 counter = blocks Aspergillus oryzae RNase T1, a TPT1 counter-screen; AID 2153; shares compounds with TPT1 inh; inhibition, % at 5 µM; RNase T1 cleavage, fluorescence polarization, 1536-well; 2,400 compounds, 83% hits;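 active = inhibition above the solvent-only control well mean plus 3 SD, limit set per screening run, cut at about 23% in these data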;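 also: plate controls were DMSO wells with enzyme for no effect and wells without RNase T1 for full effect; inhibitors block cleavage so intact labeled substrate keeps polarization high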
Target sequence (P00651 whole entry, looked up): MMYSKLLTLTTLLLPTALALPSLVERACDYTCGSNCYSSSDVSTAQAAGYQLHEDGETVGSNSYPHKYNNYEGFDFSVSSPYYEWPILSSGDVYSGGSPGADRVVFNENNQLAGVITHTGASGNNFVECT
Starred values were filed as active, the others as inactive; . = no result shown. An excerpt weighted towards active compounds, which were near 2.3% of everything screened.

SMILES	IDE cell activ	Calb FLC	TPT1 inh	Rin1-Abl PPI inh	Rpn11 inh	IDE cell inh	caTPT1 confirm	RNase T1 counter
Cc1cc(N2CCOCC2)ccc1/C=C1\SC(=O)N(C(C)C)C1=O	-3.9	-0.3	37.3*	3.7	26.5	9.4	52.0*	63.6*
CN(C)c1ccc(/C=C(/NC(=O)c2ccccc2)C(=O)NCCCn2ccnc2)cc1	4.9	1.5	134.2*	0.7	.	4.6	155.1*	157.2*
O=C1CSC(=S)N1N=Cc1ccccc1O	-5.6	.	.	-0.7	22.9	.	.	.
O=[N+]([O-])c1ccc(Nc2ccccc2)c2nonc12	-3.2	89.1*	24.7*	-11.1	32.9	-2.2	35.0*	50.4*
O=C1N/C(=C/c2ccc(N3CCOCC3)o2)C(=O)N1c1cccc(Cl)c1	-1.4	8.8	81.8*	-4.5	65.0*	4.6	168.3*	166.0*
CCN(CC)c1ccc2cc(C(N)=O)c(=N)oc2c1	.	-4.0	72.8*	-7.3	.	14.9	70.9*	75.4*
O=C(Cc1ccccc1)c1ccc(O)cc1	1.8	.	.	3.3	-2.3	.	.	.
Cc1ccc2c(cnn2C(=O)CCCC(=O)NC(C)c2ccccc2)c1 (configuration not stated)	4.8	5.4	-1.2	-1.9	3.3	-0.5	.	.
O=C(Cc1ccccc1F)Nc1ccc(S(=O)(=O)Nc2ncccn2)cc1	4.8	-2.7	-1.4	-0.9	6.6	1.9	.	.
CSCCC(NC(=O)OCc1ccccc1)NC(=O)OCc1ccccc1	.	.	.	2.1	9.3	.	.	.
CC1=CC(C)(C)N2C(=O)C(=O)c3cc(OC(=O)c4ccco4)cc1c32	.	-31.7	-4.7	-1.8	3.9	4.3	.	.
COc1cc(OC)c(OC)cc1/C=C1\CC(C)C/C(=C\c2cc(OC)c(OC)cc2OC)C1=O (configuration not stated)	-3.8	1.6	74.0*	1.5	.	10.0	86.6*	94.9*
CCOC(=O)c1c(-c2ccccc2)csc1/N=C/C1C(=O)CCCC1=O	-2.8	6.6	113.8*	-1.3	4.1	-1.0	20.7	32.6*
NC(=O)c1cccc(CC(=O)c2ccccc2)c1	5.4	4.9	74.5*	1.6	-4.1	-4.1	8.2	12.9
N#CCc1nc(C(c2ccccc2)c2ccccc2)no1	-6.7	0.1	25.4*	2.5	.	1.1	19.3	27.8*
CC[n+]1c(/C=C/C=C/N(C(C)=O)c2ccccc2)sc2ccccc21	-60.7	89.3*	64.3*	-13.6	.	9.3	68.2*	73.9*
CN1CCc2c(sc3c2C(=O)NC(c2cccs2)N3)C1 (configuration not stated)	-4.4	-7.7	33.6*	-6.9	6.5	8.3	23.4	35.3*
O=C(O)CC/C(=N\Nc1ccc([N+](=O)[O-])cc1)c1ccccc1	1.6	3.2	33.9*	-0.5	26.5	2.1	45.7*	58.6*
Oc1c(I)cc(Cl)c2cccnc12	10.4	.	-2.4	-1.1	10.9	-1.9	.	.
CCOC(=O)c1ccc(NCn2c(=O)oc3ccccc32)cc1	-1.1	-12.5	30.6*	-1.1	.	1.5	44.4*	57.5*
CCNC(=O)C1(C)CCCN(C(=O)CCc2cccs2)C1 (configuration not stated)	.	.	.	-1.9	-0.3	.	.	.
NS(=O)(=O)c1ccc(-c2ccc(/C=C3\SC(=S)N(C4CCS(=O)(=O)C4)C3=O)o2)cc1 (configuration not stated)	-58.0	23.0	109.2*	-1.3	.	19.7*	153.6*	142.4*
O=C1OC(c2ccccc2)Cc2cc(C(=O)N3CCN(c4ccc(F)cc4)CC3)ccc21 (configuration not stated)	2.6	.	.	-0.9	-2.1	.	.	.
N/C(=N\OC(=O)c1ccc([N+](=O)[O-])cc1)c1cccnc1	3.5	-2.1	-6.0	0.7	-5.3	-7.1	.	.
COc1cccc(C(=O)NC(=O)Nc2cc(C)on2)c1	-0.6	22.7	27.1*	-4.6	2.4	3.7	12.1	17.5
SMILES	IDE cell activ	Calb FLC	TPT1 inh	Rin1-Abl PPI inh	Rpn11 inh	IDE cell inh	caTPT1 confirm	RNase T1 counter
Cc1ccc(C)c(N(CC(=O)N/N=C/c2ccc(-c3ccc([N+](=O)[O-])cc3)o2)S(=O)(=O)c2ccccc2)c1	5.2	-13.2	41.3*	-3.2	.	-2.7	50.5*	61.0*
CN1CCN(C(=O)c2ccc(Cc3cn(C)c4ccccc34)nc2)CC1	.	.	.	0.0	5.6	.	.	.
O=C1CSC(=S)N1/N=C/c1cc(Br)c(O)c(Br)c1	-170.9	0.1	81.7*	-1.8	.	132.6*	75.0*	83.7*
COc1ccc(C(=O)N2CCCC(C)(C(=O)NS(=O)(=O)C3CC3)C2)c(OC)c1 (configuration not stated)	.	.	.	-2.3	-4.1	.	.	.
COc1ccc2o/c(=N\O)c(C(=O)Nc3ccccc3OC)cc2c1	-2.5	-9.4	162.5*	0.9	-0.1	28.0*	126.5*	125.1*
CNc1ccc(Br)cc(C(=O)/C=C/c2cccc(OC)c2)c1=O	0.1	-4.9	42.3*	3.7	-5.1	2.7	60.9*	73.8*
CC(CNc1ccc(Cl)cc1)(CNc1ccc(Cl)cc1)[N+](=O)[O-]	-2.3	.	.	5.9	2.5	.	.	.
Cc1ccc(C2(C)NC(=O)N(CC(=O)N3CCN(S(=O)(=O)c4ccc(Cl)s4)CC3)C2=O)cc1 (configuration not stated)	-0.2	5.2	6.2	-2.6	-2.4	-3.3	.	.
CCOc1ccccc1NC(=O)c1cc2ccccc2oc1=O	5.9	-6.6	-3.0	-2.9	-3.2	3.1	.	.
CC[C@]12c3[nH]c4cc(-c5ccco5)ccc4c3CCN1C(=O)[C@@H](CC(=O)NCCCOC)C[C@@H]2C(=O)N1CCN(C(=O)c2ccco2)CC1	3.0	.	.	-1.0	11.9	.	.	.
CC1(C)Cc2c(c(N3CCOCC3)nc3sc(-c4ccc(C(=O)O)o4)c(N)c23)CO1	3.9	-8.0	32.8*	-1.1	.	0.4	35.0*	46.9*
CCOC(=O)c1c(-c2ccc(C)cc2)csc1/N=C/N(C)C	-3.2	11.3	1.8	-1.7	7.5	-3.7	.	.
Cn1cc([N+](=O)[O-])c(C(=O)NCC(=O)O)n1	8.2	-3.0	-0.3	1.2	-0.4	-1.0	.	.
NNC(=O)c1oc2nc(-c3ccco3)cc(-c3ccco3)c2c1N	.	3.3	65.8*	-1.6	13.6	-0.8	47.8*	60.7*
Nc1nc(-c2ccccc2)c(-c2ccc([N+](=O)[O-])cc2)s1	-6.5	-0.3	40.3*	-6.7	19.6	1.1	51.1*	68.9*
COc1ccc(CCNC(=O)CSc2nnc(C(C)N(C)C)n2Cc2ccccc2)cc1OC (configuration not stated)	3.8	-1.8	99.7*	-3.6	1.0	4.0	-1.2	3.3
